The list is not random: actives were taken first. Their share in the collection is about 13%.
AID923: qHTS Assay for Allosteric/Competitive Inhibitors of Caspase-1: Spectroscopic Profiling in AFC Spectral Region | 75,000 compounds, 1.1% hits | compound fluorescence, AFC spectral region (405/520 nm) | Potency, µM (doses to about 57.5 µM), usual class: activators
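Titrations up to 57 uM read every 20 sec for 3 min (405/520 nm) with 50 nM caspase 1 and 5 uM Ac-WEHD-AFC, pH 7.5 HEPES buffer. Fluorescence-vs-time intercept gave baseline, scaled against on-plate AFC standard.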
4MU fluor: qHTS Assay for Spectroscopic Profiling in 4-MU Spectral Region; AID 589, 2007; compound autofluorescence, 340/450 nm, 4-MU equivalents; hits give high values; max dye-equivalent concentration, M; 59,000 compounds, 11% hits; in the data active = max dye-equivalent concentration above about 10 nM; inconclusive = mostly about 1.1 nM to 9.6 nM
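Intrinsic fluorescence at 340/450 nm (ex/em) was read after 15 min at room temperature in pH 8.0, 100 mM Tris. Each compound concentration expressed as 4-MU-equivalent concentration from a six-point 4-MU standard series on each plate.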
HADH2 inh: qHTS Assay for Inhibitors of HADH2 (Hydroxyacyl-Coenzyme A Dehydrogenase, Type II). recombinant HADH2, NADH fluorescence, beta-hydroxybutyryl-CoA. Potency, µM (highest dose often 57.1 µM), most hits filed as inhibitors. AID 886, 2007. 3-hydroxyacyl-CoA dehydrogenase type-2 (Homo sapiens), Q99714. 73,000 compounds, 3.4% hits; note: nearly all actives have a fitted effect of over 60% in size
Target sequence (Q99714 whole entry, looked up, one chain of several): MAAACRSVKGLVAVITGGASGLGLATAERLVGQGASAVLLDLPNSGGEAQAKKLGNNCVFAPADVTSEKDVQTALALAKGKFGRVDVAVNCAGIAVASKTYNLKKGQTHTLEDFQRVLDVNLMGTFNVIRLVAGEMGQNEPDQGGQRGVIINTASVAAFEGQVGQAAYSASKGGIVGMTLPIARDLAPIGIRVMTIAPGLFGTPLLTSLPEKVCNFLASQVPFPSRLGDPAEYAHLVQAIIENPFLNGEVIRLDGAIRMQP
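NADH fluorescence (ex 360/em 450 nm) read every 30 s for 4 min; activity taken as last-minus-first time point difference. Enzyme 20 nM, NAD+ 1 mM, beta-hydroxybutyryl-CoA 90 uM, pH 9.0 Tris buffer.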
A350 autofl: qHTS Assay for Spectroscopic Profiling in A350 Spectral Region; Compound autofluorescence, 340/450 nm, Alexa 350 dye-equivalents; hits give high values; max dye-equivalent concentration, M; 59,000 compounds, 11% hits; AID 590, 2007; in the data active = max dye-equivalent concentration above about 10 nM; inconclusive = mostly about 1.1 nM to 9.6 nM
HSD17B inh: qHTS Assay for Inhibitors of HSD17B4, hydroxysteroid (17-beta) dehydrogenase 4; 75,000 compounds, 7.6% hits; Potency, µM (series often up to 57.1 µM), hits mostly inhibitors; 3-hydroxyacyl-CoA dehydrogenase type-2 (Homo sapiens), Q99714; AID 893, 2007; recombinant HSD17B10, NADH fluorescence kinetic;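 note: the protocol describes HADH2 (HSD17B10) and not the HSD17B4 of the title; nearly all actives have a fitted effect of over 70% in size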
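Activity followed as NADH fluorescence increase (ex 360, em 450 nm) every 30 seconds for 4 min, using final 90 uM beta-hydroxybutyryl CoA and 1 mM NAD+. Recombinant His-tagged enzyme, 20 nM, pH 9.0 Tris buffer, 15 min compound preincubation.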
Each line names hits and unclear results; the compound was inactive in the other large screens. Unless noted, calls come from the whole dose curve; as a rule, active = well fitted curve in the direction sought with a large enough effect; inconclusive = small, poorly fitted or top-dose-only effect, or another doubt; inactive = no such curve, though single readings can be large; an effect the other way counts as inactive or inconclusive.

O=c1ccc2[nH]cc(C3=CCNCC3)c2[nH]1	HADH2 inh 31.6µM, HSD17B inh 31.6µM (no result: 4MU fluor, A350 autofl)
c1ccc2c([C@@H]3CCN(CCN4CCOCC4)C3)c[nH]c2c1	4MU fluor inconclusive, A350 autofl inconclusive
C1=C(c2c[nH]c3ccccc23)CCNC1	HSD17B inh inconclusive
c1ccc(C[N+]23CN4CN(CN(C4)C2)C3)cc1	none
CC(C)n1cc2c3c(cccc31)[C@@H]1C[C@H](C(=O)O[C@@H](C)[C@H](C)O)CN(C)[C@H]1C2	4MU fluor inconclusive, A350 autofl inconclusive, HSD17B inh inconclusive

Screens deposited in PubChem by National Center for Advancing Translational Sciences (NCATS).
